Laboratory results reported in PubChem BioAssay.
Values without a mark were called inactive. For part of these data: Entries with a potency or affinity are not part of this list. Activity calls are given as the source filed them. Unless noted, no rule for the calls is given here.

How the values were obtained:
[1] = antimalarial activity against Dd2 strain (AID 2302;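 active = growth inhibition above 50% at the single 2 µM test dose, taken to imply half-maximal potency below 2 µM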;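 also: 0% = DMSO untreated growth and 100% = chloroquine plus artemisinin killed control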); details: P. falciparum Dd2 in RBCs, LDH growth readout, 72 h; at 2 µM; hits give high values
[2] = HepG2 cytotoxicity, primary screen, cytotoxicity control for P. falciparum antimalarial project, cell-based, ATP luminescence (AID 2303;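 active = inhibition above 50%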;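 also: 0% = DMSO wells and 100% = digitonin-killed cells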); details: HepG2 viability, 24-48 h, at 10 µM, hits give high values
[3] = target: L-lactate dehydrogenase (Plasmodium falciparum (isolate CDC / Honduras)) (UniProt Q27743); assay: PfLDH activity inhibition – cell lysate, 3D7 strain, counter-screen for P. falciparum growth inhibition project (AID 2304);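 also: 0% = vehicle and 100% = reference inhibitor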; details: P. falciparum 3D7 crude extract, LDH APAD/NBT absorbance; at 2 µM; hits give high values
[4] = inhibition of 3D7 malaria parasite growth – strain 3D7 (AID 2306);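 also: 0% = DMSO wells and 100% = chloroquine plus artemisinin control wells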; details: P. falciparum 3D7 erythrocytic growth, LDH absorbance, 72 h; at 2 µM; hits give high values
[5] = target: Protein kinase 7 (PK7), Plasmodium falciparum 3D7 (PF3D7_0213400) (UniProt Q7YTF7); assay: inhibition of Plasmodium PK7 catalytic activity – biochemical, TCAMS antimalarial set, Kinase-Glo luminescence (AID 1159587); details: recombinant PfPK7, Kinase-Glo ATP depletion luminescence
[6] = target: Calcium-dependent protein kinase 4 (Plasmodium falciparum (isolate 3D7)) (UniProt Q8IBS5); assay: PfCDPK4 kinase inhibitors, biochemical, TCAMS library (AID 1159588; cut-off not given, nearly all actives have IC50 up to about 0.91 µM); details: recombinant PfCDPK4, Kinase-Glo ATP depletion luminescence
[7] = target: Plasmodium falciparum protein kinase 6 (PK6, PF3D7_1337100) (UniProt Q8IDW1); assay: PfPK6 kinase inhibitors, biochemical, TCAMS library (AID 1159586); details: recombinant PfPK6, Kinase-Glo ATP depletion luminescence
Chain of Plasmodium falciparum protein kinase 6 (PK6, PF3D7_1337100) (Q8IDW1 1-305): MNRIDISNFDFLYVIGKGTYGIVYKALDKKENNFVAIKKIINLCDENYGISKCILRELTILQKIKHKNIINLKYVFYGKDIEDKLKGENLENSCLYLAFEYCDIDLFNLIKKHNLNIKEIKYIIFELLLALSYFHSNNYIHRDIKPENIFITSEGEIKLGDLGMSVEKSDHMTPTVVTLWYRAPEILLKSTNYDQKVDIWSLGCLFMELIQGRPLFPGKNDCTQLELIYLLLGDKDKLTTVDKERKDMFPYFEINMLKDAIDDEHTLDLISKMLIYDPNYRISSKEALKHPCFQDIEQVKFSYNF

Chain of L-lactate dehydrogenase (Plasmodium falciparum (isolate CDC / Honduras)) (Q27743 whole entry, looked up): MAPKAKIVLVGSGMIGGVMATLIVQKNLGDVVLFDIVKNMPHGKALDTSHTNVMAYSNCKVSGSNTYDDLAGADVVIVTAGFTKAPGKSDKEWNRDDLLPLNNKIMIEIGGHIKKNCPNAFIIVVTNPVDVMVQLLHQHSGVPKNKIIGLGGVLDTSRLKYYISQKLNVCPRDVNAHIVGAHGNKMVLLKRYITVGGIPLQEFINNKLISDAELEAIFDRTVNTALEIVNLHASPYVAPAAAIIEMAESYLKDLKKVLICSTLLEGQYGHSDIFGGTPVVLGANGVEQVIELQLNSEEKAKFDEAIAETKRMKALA
Chain of Calcium-dependent protein kinase 4 (Plasmodium falciparum (isolate 3D7)) (Q8IBS5 whole entry, looked up): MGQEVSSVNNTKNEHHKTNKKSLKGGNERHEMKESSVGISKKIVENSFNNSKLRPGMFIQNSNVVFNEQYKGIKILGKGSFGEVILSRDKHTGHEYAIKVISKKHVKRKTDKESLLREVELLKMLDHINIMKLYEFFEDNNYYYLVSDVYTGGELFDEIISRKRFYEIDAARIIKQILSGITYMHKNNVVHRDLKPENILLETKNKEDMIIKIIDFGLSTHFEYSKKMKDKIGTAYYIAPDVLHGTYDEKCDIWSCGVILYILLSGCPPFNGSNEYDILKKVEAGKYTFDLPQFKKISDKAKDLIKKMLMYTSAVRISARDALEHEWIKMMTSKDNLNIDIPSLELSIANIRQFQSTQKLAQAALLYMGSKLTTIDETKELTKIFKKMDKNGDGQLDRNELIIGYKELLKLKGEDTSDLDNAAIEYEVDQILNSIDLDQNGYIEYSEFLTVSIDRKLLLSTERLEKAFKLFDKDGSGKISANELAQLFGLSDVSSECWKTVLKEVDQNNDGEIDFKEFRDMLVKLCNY
Chain of Protein kinase 7 (PK7), Plasmodium falciparum 3D7 (PF3D7_0213400) (Q7YTF7 1-343): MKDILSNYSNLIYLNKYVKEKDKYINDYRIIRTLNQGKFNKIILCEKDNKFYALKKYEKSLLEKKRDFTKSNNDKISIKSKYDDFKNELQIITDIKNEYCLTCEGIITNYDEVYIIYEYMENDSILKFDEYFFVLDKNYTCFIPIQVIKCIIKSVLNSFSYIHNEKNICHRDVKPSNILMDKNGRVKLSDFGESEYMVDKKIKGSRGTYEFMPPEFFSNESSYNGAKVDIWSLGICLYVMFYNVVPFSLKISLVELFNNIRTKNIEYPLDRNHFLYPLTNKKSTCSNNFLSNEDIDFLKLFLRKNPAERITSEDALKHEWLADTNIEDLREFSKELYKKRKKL

## NC(=O)c1ccccc1Nc1nc(Nc2cccc(N3CCN(CCO)CC3)c2)ncc1Cl
[1]
  growth inhibition: 98% (active)
[2]
  inhibition: 93% (active)
[3]
  inhibition: 1%
[4]
  growth inhibition: 95% (active)
[5]
  outcome: inactive
[6]
  outcome: inactive

## CS(=O)(=O)Cc1ccc(Nc2nccc(N3CCCc4cc(NC(=O)Nc5cccc(C(F)(F)F)c5)ccc43)n2)cc1
[1]
  growth inhibition: 99% (active)
[2]
  inhibition: 46%
[3]
  inhibition: -4%
[4]
  growth inhibition: 102% (active)
[5]
  outcome: inactive
[6]
  outcome: inactive

## CNC(=O)c1ccccc1Nc1nc(Nc2ccc(N3CCN(C)CC3)nc2)ncc1C
[1]
  growth inhibition: 50% (active)
[2]
  inhibition: 75% (active)
[3]
  inhibition: 4%
[4]
  growth inhibition: 92% (active)
[5]
  outcome: inactive
[6]
  outcome: inactive

## COc1ccc(Nc2ncc(Cl)c(Nc3cccnc3C(N)=O)n2)cc1N1CCN(C)CC1
[1]
  growth inhibition: 97% (active)
[2]
  inhibition: 77% (active)
[3]
  inhibition: 6%
[4]
  growth inhibition: 95% (active)
[5]
  outcome: inactive
[6]
  outcome: inactive

## Cn1cc(-c2ccnc3[nH]c(-c4cccc(CNC5CCC(O)CC5)c4)cc23)cn1 (stereo unspecified)
[1]
  growth inhibition: 82% (active)
[2]
  inhibition: 48%
[3]
  inhibition: 2%
[4]
  growth inhibition: 95% (active)
[5]
  outcome: inactive
[6]
  outcome: inactive

## O=S1(=O)NCc2ccc(Nc3nccc(Nc4ccc5c(cnn5Cc5ccccc5)c4)n3)cc21
[1]
  growth inhibition: 33%
[2]
  inhibition: -8%
[3]
  inhibition: -1%
[4]
  growth inhibition: 94% (active)
[5]
  outcome: inactive
[6]
  outcome: inactive

## O=C(Nc1cccc(-c2nn3ccccc3c2-c2ccnc(Nc3cccc(-c4cnco4)c3)n2)c1)C1CCCCC1
[1]
  growth inhibition: 99% (active)
[2]
  inhibition: 71% (active)
[3]
  inhibition: -4%
[4]
  growth inhibition: 95% (active)
[7]
  outcome: inactive
[5]
  outcome: inactive

## CCn1c(-c2nonc2N)nc2c(-c3cccc(NC(=O)Nc4ccc(C(F)(F)F)cc4)c3)ncc(OCCCN)c21
[1]
  growth inhibition: 63% (active)
[2]
  inhibition: 36%
[3]
  inhibition: 6%
[4]
  growth inhibition: 94% (active)
[7]
  outcome: inactive
[5]
  outcome: inactive

## NC[C@H](CC1CCCCC1)NC(=O)c1ccc(-c2ccnc3[nH]ccc23)s1
[1]
  growth inhibition: 4%
[2]
  inhibition: 39%
[3]
  inhibition: 5%
[4]
  growth inhibition: 98% (active)
[7]
  outcome: inactive
[5]
  outcome: inactive

## CCn1c(-c2nonc2N)nc2c(-c3cccc(NC(=O)Nc4cccc(Cl)c4)c3)ncc(OCCCN)c21
[1]
  growth inhibition: 78% (active)
[2]
  inhibition: 9%
[3]
  inhibition: -1%
[4]
  growth inhibition: 91% (active)
[7]
  outcome: inactive
[5]
  outcome: inactive

## CNC(=O)c1ccccc1Nc1nc(Nc2cccc(CS(C)(=O)=O)c2)ncc1C
[1]
  growth inhibition: 95% (active)
[2]
  inhibition: 74% (active)
[3]
  inhibition: -4%
[4]
  growth inhibition: 97% (active)
[5]
  outcome: inactive
[6]
  outcome: inactive
